Compound activity as filed in PubChem.
Hits are enriched below; roughly 1.6% of the tested compounds scored in any of these assays.
KCNQ2 block: rat KCNQ2 potassium channel inhibitors, primary screen, cell-based, CHO-K1, FluxOR thallium flux, B-score; Potassium voltage-gated channel subfamily KQT member 2 (Rattus norvegicus), O88943; 20 min; active compounds read low; B-score at 10 µM; 310,000 tested, 1.1% active; AID 2156, 2009;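 active = fluorescence ratio B-score at most minus 3 library SDs, with starting brightness B-score within 2 library SDs, cut at about -5.5 in these data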
KCNQ2 enhance: potentiators of rat KCNQ2 potassium channel | B-score at 10 µM | CHO-K1 KCNQ2, FluxOR thallium flux fluorescence; active compounds read high | 310,000 tested, 0.54% active | Potassium voltage-gated channel subfamily KQT member 2 (Rattus norvegicus), O88943 | AID 2239, 2010;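 active = fluorescence ratio B-score at least 3 SD of library B-scores, with initial fluorescence B-score within 3 of them, cut at about 5.3 in these data; same plate scores as AID 2156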;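 also: B-score of peak minus minimum over baseline fluorescence ratio after K+ and Tl+ stimulus; positive B-score means potentiation of KCNQ2 with more thallium influx and brighter signal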
* = called active by the depositor; i = inactive; nt = not tested or not shown.

SMILES | KCNQ2 block | KCNQ2 enhance
Cn1nccc1C(=O)N1CCOCC1 | i | 0.42
Cc1ccc(C)n1-c1sc2c(c1C#N)CCCC2 | -5.9* | -5.9
Cc1ccc2nc(Nc3ccc(C)c(C)c3)c3nncn3c2c1 | i | 2.4
N#CCCN(C(=O)COc1ccc(Cl)cc1Cl)c1ccccc1 | i | nt
O=C(O)CCCNC(=O)Nc1ccccc1 | i | 0.71
O=C(Nc1ccccc1C(=O)N1CCOCC1)c1ccc(Br)cc1 | i | 0.16
CCn1cc(C(=O)NCC(OC)OC)c(=O)c2cc(S(=O)(=O)N(C)C3CCCCC3)ccc21 | i | nt
Cc1cc(C(F)F)n2ncc(C(=O)N3CCc4ccccc4C3)c2n1 | i | 0.89
Cc1ccc(OCc2nnc(SCC(=O)C(C)(C)C)n2Cc2ccco2)cc1 | -7* | -7
Cc1nc(NC(=O)c2cccc(Cl)c2)sc1C(=O)N1CCCCC1 | -7.5* | -7.5
COCCCNc1nc(N)c([N+](=O)[O-])c(N2CCCCCC2)n1 | i | nt
CCN(CC(=O)Nc1cc(S(=O)(=O)N2CCCCC2)ccc1Cl)Cc1ccccc1 | -7.8* | -7.8
CC(=O)c1cc2c(cc1NC(=O)c1ccc(Cl)cc1)OCCO2 | i | 0.02
CCc1ccc(S(=O)(=O)/N=C2\C=C(Nc3cccc(C(=O)O)c3)C(=O)c3ccccc32)cc1 | i | 1.2
CCC(C)n1c(=S)[nH]c2c(sc3ccc([N+](=O)[O-])cc32)c1=O (centres undefined) | i | 25*
Cc1ccc(Cl)cc1N1CCN(S(=O)(=O)c2c(C)[nH]c(C)c2C(=O)N2CCCCC2)CC1 | -7.2* | -7.2
COc1cccc(C(c2nnnn2CCc2ccccc2)N2CCN(c3ccccc3)CC2)c1OC (centres undefined) | -6.7* | -6.7
COc1cc(NC(=O)c2cccs2)cc(OC)c1 | i | 6.6*
Cc1nc(NCCCO)c(C#N)c2c1COC(C)(C)C2 | i | nt
CC1=C(C(=O)O)N2C(=O)C(NC(=O)c3nn(C)cc3Cl)C2SC1 (centres undefined) | i | nt
COc1ccc(NC(=O)Cc2nnc(SCC(=O)c3ccc(F)cc3)n2C)cc1 | i | 0.05
Cc1ccc(C(=O)Nc2nnc(COc3ccccc3)s2)cc1 | i | 0.21
CCCC/C=C/[C@H](c1ccccc1)[C@H](CO)Cc1cccnc1 | -5.7* | -5.7
COc1ccc(OC)c(NC(=O)C(CCSC)NS(=O)(=O)c2cccs2)c1 (centres undefined) | i | 1.6
CC(C)c1ccc(N(CC(=O)NCc2ccco2)C(=O)CCC(=O)Nc2ccccn2)cc1 | i | 1.9
SMILES | KCNQ2 block | KCNQ2 enhance
CCCCN(C(=O)CN1CCOCC1)c1c(N)n(CC(C)C)c(=O)[nH]c1=O | i | nt
O=C(NCCNCc1ccc(F)cc1)c1ccco1 | i | 1.2
COc1ccc(Cl)cc1S(=O)(=O)N(C)CC(=O)NCc1ccc2c(c1)OCO2 | i | 2.2
COc1ccccc1S(=O)(=O)Cc1ccc(C(=O)N2CCN(c3ccc(C)cc3)C(C)C2)o1 (centres undefined) | -6.6* | -6.6
Fc1ccc(-c2csc(=S)[nH]2)cc1 | i | 11*
Cc1cccc(NC(=O)CCNC(=O)c2ccco2)c1C | i | nt
N#Cc1c(-c2ccccc2)nc(SCC(=O)Nc2ccc(OC(F)(F)Cl)cc2)[nH]c1=O | i | nt
N#CC1(NC(=O)COC(=O)/C=C/c2ccc3ccccc3n2)CCCCC1 | i | 0.03
CN(Cc1ccccc1)C(=O)COc1ccc(C(C)(C)C)cc1 | -5.6* | -5.6
Cc1ccc(O)c(C(=O)c2cnc(/N=C(\N)N(C)C)nc2)c1 | i | 0.3
COc1ccc(C(=S)N2CCOCC2)cc1OS(=O)(=O)c1ccccc1[N+](=O)[O-] | -6.7* | -6.7
CC(c1ccccn1)N(CCN(C)C)C(=S)Nc1cccc(F)c1 (centres undefined) | i | 1.3
Cc1c(Cl)cccc1NC(=O)CS(=O)(=O)c1ccccc1 | i | nt
Cc1ccc(S(=O)(=O)N2CCCC2C(=O)NCc2ccncc2)cc1 (centres undefined) | i | 1
NC(=O)c1cc(S(=O)(=O)NCCCc2ccccc2)cs1 | i | 0.16
COc1cccc(-n2c(SCC(N)=O)nc3ccccc3c2=O)c1 | i | 0.67
C[C@@H](C(=O)NCc1ccccn1)[C@H]1C[C@]1(C)[C@H](NC(=O)OCc1ccccc1)c1ccccc1 | -6.7* | -6.7
CC(=O)Nc1ccc(S(=O)(=O)Nc2c(NC3CCCCC3)c3ccccc3oc2=O)cc1 | i | 0.23
CCCn1c(C)cc(C(=O)CSc2nc3ccccc3c(=O)n2Cc2ccco2)c1C | -6* | -6
CSc1ncc(Cl)c(C(=O)Nc2ccccc2Br)n1 | i | nt
CC(C)(C)OC(=O)CC12CCCCC1NC(=O)O2 (centres undefined) | i | 1.3
CCOC(=O)N1CCN(Cc2c(O)ccc3ccccc23)CC1 | i | nt
CN(C)c1ccc(CNC(=O)C2CCC(CNc3c(N4CCCCC4)c(=O)c3=O)CC2)cc1 (centres undefined) | i | nt
CCOCCCNC(=S)N1CCC(NC(=O)C23CC4CC(CC(C4)C2)C3)CC1 | i | 2.3
Cc1nc(SCC(=O)OCc2ccccc2)c(C#N)c(-c2ccccc2)c1C(=O)Nc1ccccc1 | i | nt
SMILES | KCNQ2 block | KCNQ2 enhance
CN1CCN(c2ccc(Cl)cc2NC(=O)/C=C/c2cccc(F)c2)CC1 | -6.5* | -6.5
O=C(NCCc1ccccc1)c1coc(=O)c(Br)c1 | i | nt
Cn1cc(C(=O)c2ccccc2)cc1-c1nc2ccccc2n1C | i | nt
Cc1cc(C(C)(C)C)oc1C(=O)N(CC(=O)NC1CCCC1)Cc1ccccc1Cl | -6.2* | -6.2
O=C(NC(Cc1ccccc1)C(=O)O)c1ccccc1 (centres undefined) | i | nt
Cc1ccc([N+](=O)[O-])cc1NC(=O)c1ccc(CSc2ccccc2)cc1 | i | 0.57
COc1cc(/C=C/C(=O)NCc2ccccn2)cc(OC)c1OC | i | 0.13
COc1ccc(NC2CCCN(C(=O)C3(C)CCCCC3)C2)cc1OC (centres undefined) | i | nt
COCCN(Cc1cc2cc(C)ccc2[nH]c1=O)S(=O)(=O)c1ccc(Cl)cc1 | i | nt
Cc1ccc(S(=O)(=O)c2nc(-c3ccccc3Cl)oc2N(C)C)cc1 | i | nt
CCOC(=O)c1cnn(-c2ccccc2)c1-n1cccc1C(=O)C(=O)Nc1ccccc1C(F)(F)F | -7* | -7
CCc1ccc(C(=O)CSc2n[nH]c(-c3ccncc3)n2)cc1 | i | 6.3*
O=C(COC(=O)c1nn(-c2ccccc2C(F)(F)F)cc1O)c1ccc(OC(F)F)cc1 | i | 0.24
COc1ccc(COC(=O)c2sc3nc4n(c(=O)c3c2C)CCC4)cc1 | i | nt
O=c1[nH]cnc2scc(-c3ccsc3)c12 | i | 2.3
COc1ccccc1OCCNC(=O)c1ccc2c(c1)OCCO2 | i | 6.7*
N#Cc1c(N2CCN(C(=O)c3ccco3)CC2)nc(-c2ccccc2)c2c1CCCC2 | -5.6* | -5.6
CCCc1nnc(NC(=O)C2CC(=O)N(C3CCCC3)C2)s1 (centres undefined) | i | 0.75
O=C(c1ccc(O)cc1)c1ccc(O)cc1O | i | 1
Cc1ccccc1N1CCN(C(=O)NCc2cccc(Cl)c2)CC1 | i | nt
CCOC(=O)c1c(NC(NC(C)=O)C(Cl)(Cl)Cl)sc2c1CCCC2 (centres undefined) | -6.5* | -6.5
